This is an account of results in PubChem BioAssay.

Structures are written as SMILES. Calls of active or inactive are those of the source. Unless noted, how the calls were made is not given here.

Assay [1] in a line: compounds binding Alexa647 anti-His antibody – biochemical, small-molecule microarray, 635 nm fluorescence, artefact control for SMM control protein annotation, primary screen (AID 1128).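 Further: score merges feature fluorescence with signal-to-noise for each printed compound spot.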 The note with it: higher = more signal.
Assay [2] concerns Human papillomavirus type 1a E7 protein (residues 1-88). As to the kind of experiment: HPV1a E7 small-molecule binders, primary screen, biochemical, small-molecule microarray, residues 1-88, 635 nm (AID 1129). The note with it: small-molecule microarray binding, fluorescence 635 nm; higher = more signal.
Assay [3] deals with Focal adhesion kinase 1 (Homo sapiens) (UniProt Q05397). As to the kind of experiment: PTK2 protein binding on printed compound slides – biochemical, small-molecule microarray, 635/667 nm fluorescence, BSA, DTT, primary screen (AID 1130).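 Further: composite of spot emission at 667 nm and signal to noise over triplicate slides.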 The note with it: 635 nm fluorescence, higher = more signal.
Assay [4] has as its system Fibrinogen (Alexa647-labelled). As to the kind of experiment: Alexa647-fibrinogen binding to printed small molecules – biochemical, small-molecule microarray, 635/667 nm fluorescence, artefact control for SMM control-protein annotation, profiling panel (AID 1131).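 Further: z-score merges 667 nm fluorescence with per-spot signal-to-noise over triplicate slides.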 The note with it: fibrinogen-A647 binding fluorescence, higher = more signal.
Assay [5] addresses Follistatin (Homo sapiens) (UniProt P19883). As to the kind of experiment: FST protein binding to printed compounds – biochemical, small-molecule microarray, 635/667 nm fluorescence, primary screen (AID 1132). The note with it: 635 nm fluorescence, higher = more signal.
Assay [6] has as its target Fibroblast growth factor 2 (Homo sapiens) (UniProt P09038). The assay is described as follows: basic fibroblast growth factor binding to printed compounds – biochemical, small-molecule microarray, 635/667 nm fluorescence, primary screen (AID 1133). The following applies: FGF2, fluorescence 635/667, higher = more signal.
Assay [7] can be described thus: JC-1 mitochondrial potential readout, lung cancer cells – cell-based, A549, JC-1 fluorescence, basal, 24 h, 100 nL, profiling panel (AID 1138).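 Further: A549 lung adenocarcinoma cells under basal conditions with no added stimulus; test concentration not given here.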 The note with it: higher = more signal.
The subject of another assay is Lefty1. The assay is described as follows: Lefty1 protein binding to printed compounds – biochemical, small-molecule microarray, 635/667 nm fluorescence, primary screen (AID 1139). The following applies: fluorescence 635/667, higher = more signal.
For assay [8], the system named is wheat germ agglutinin (Triticum aestivum), Alexa647-labelled. The assay is described as follows: Alexa647-WGA lectin binding to printed small molecules – biochemical, small-molecule microarray, 635/667 nm fluorescence, artefact control for SMM control-protein annotation, profiling panel (AID 1140).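 Further: score merges 667 nm feature emission with signal to noise over triplicate slides.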 The note with it: WGA-A647 binding, 635 nm fluorescence, higher = more signal.

Assay [9] deals with Luciferin 4-monooxygenase (Photinus pyralis) (UniProt P08659). As to the kind of experiment: inhibition of purified Photinus pyralis luciferase – biochemical, luminescence, purified enzyme, 2006 set, primary screen (AID 1141).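 Further: cell-free assay with purified firefly luciferase at 100 ng per well in PBS; test concentration not given here.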 The following applies: purified firefly luciferase, SteadyGlo luminescence, 30 min; higher = more signal, called active from +8 up or from −8 down.
Assay [10] has as its system Wnt5a (protein binding on small-molecule microarray). The assay is described as follows: small molecules binding Wnt5a protein – biophysical, small-molecule microarray, 635/667 nm fluorescence, primary screen (AID 1142).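 Further: fluorescence read at 667 nm with signal to noise per printed feature.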 The note with it: 635 nm fluorescence, higher = more signal.
Assay [11] is described as follows: ATP-based viability of Huh7 replicon cells – cell-based, CellTiter-Glo luminescence, basal, 48 h, cytotoxicity control for HCV replication inhibitor project, primary screen (AID 1143).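 Further: Huh7 hepatoma cells carrying a hepatitis C replication reporter with no stimulus; test concentration not given here.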 The note with it: higher = more signal, called active from +8 up or from −8 down. (In general: Replicon systems follow genome replication, usually without infectious particles.)
Assay [12] can be described thus: Pseudomonas biofilm growth suppression – PAO1 strain, BacTiter-Glo luminescence, LB-PBS, primary screen (AID 1144). The note with it: P. aeruginosa PAO1 biofilm, 12 h, higher = more signal.
Assay [13] is described as follows: basal CRE-LacZ reporter activity in PC12 – cell-based, unstimulated, primary screen (AID 1145). The note with it: no forskolin, luminescence, 4.5 h, higher = more signal, called active from +8 up or from −8 down.
The nature of assay [14]: forskolin-driven CRE-LacZ activity in PC12 – cell-based, CRE-LacZ reporter, forskolin-stimulated, primary screen (AID 1146).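 Further: PC12 cells with 6xCRE LacZ reporter stimulated by forskolin 10 µM; beta-galactosidase reporter signal reflecting CREB driven transcription.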 The note with it: luminescence, 4.5 h, higher = more signal, called active from +8 up or from −8 down.
Assay [15] deals with Streptavidin (Streptomyces avidinii) (UniProt P22629). The assay is described as follows: compounds binding control protein streptavidin – biophysical, small-molecule microarray, 635/667 nm fluorescence, artefact control for SMM compound annotation, primary screen (AID 1147).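 Further: signal reflects streptavidin binding to arrayed compounds as a control protein.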 The following applies: higher = more signal.
Assay [16] is described as follows: probe aInhba binding on compound microarray – biochemical, small-molecule microarray, 635/667 nm fluorescence, primary screen (AID 1148).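 Further: score merges 667nm spot fluorescence with signal-to-noise for antibody binding to printed compounds.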 The following applies: higher = more signal.
In assay [17] the target is Torsin-1A (Homo sapiens) (UniProt O14656). The assay is described as follows: TOR1A wild-type binding on microarray – cell lysate, small-molecule microarray, lysate, 635/667 nm, primary screen (AID 1149). The following applies: COS7 hTOR1A-WT lysate, 635 nm fluorescence, higher = more signal.
For assay [18] the target is unchanged. As to the kind of experiment: torsin A mutant lysate binding on microarrays – cell lysate, small-molecule microarray, COS7 lysate, 635/667 nm fluorescence, primary screen (AID 1150).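 Further: score pools 667 nm emission and signal to noise measuring lysate protein binding.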 The following applies: COS7 hTOR1A mutant lysate, 635 nm fluorescence, higher = more signal.
For assay [19], the system named is Sonic hedgehog protein (Shh). As to the kind of experiment: Sonic hedgehog microarray binding compounds – biochemical, small-molecule microarray, 635/667 nm fluorescence, primary screen (AID 1151).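 Further: Shh protein binding to compounds spotted on small-molecule microarray slides; score combines spot fluorescence intensity with signal-to-noise across triplicate slides.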 The following applies: 635 nm fluorescence, higher = more signal.

Sequence of Streptavidin (Streptomyces avidinii) (P22629 whole entry, looked up): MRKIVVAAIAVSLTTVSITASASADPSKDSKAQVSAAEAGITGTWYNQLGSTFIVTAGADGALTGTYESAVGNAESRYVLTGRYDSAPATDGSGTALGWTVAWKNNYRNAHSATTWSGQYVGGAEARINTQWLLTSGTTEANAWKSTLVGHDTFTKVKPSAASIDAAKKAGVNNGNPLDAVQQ
Sequence of Torsin-1A (Homo sapiens) (O14656 whole entry, looked up): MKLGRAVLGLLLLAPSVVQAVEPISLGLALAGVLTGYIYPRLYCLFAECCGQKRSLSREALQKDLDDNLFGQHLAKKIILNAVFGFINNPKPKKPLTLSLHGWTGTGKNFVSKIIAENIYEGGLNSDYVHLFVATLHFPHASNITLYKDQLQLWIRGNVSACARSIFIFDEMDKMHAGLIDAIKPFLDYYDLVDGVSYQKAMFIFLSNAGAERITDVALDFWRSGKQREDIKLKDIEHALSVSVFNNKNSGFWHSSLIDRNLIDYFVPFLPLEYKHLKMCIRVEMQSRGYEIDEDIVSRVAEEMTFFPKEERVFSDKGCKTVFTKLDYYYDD
Sequence of Luciferin 4-monooxygenase (Photinus pyralis) (P08659 whole entry, looked up): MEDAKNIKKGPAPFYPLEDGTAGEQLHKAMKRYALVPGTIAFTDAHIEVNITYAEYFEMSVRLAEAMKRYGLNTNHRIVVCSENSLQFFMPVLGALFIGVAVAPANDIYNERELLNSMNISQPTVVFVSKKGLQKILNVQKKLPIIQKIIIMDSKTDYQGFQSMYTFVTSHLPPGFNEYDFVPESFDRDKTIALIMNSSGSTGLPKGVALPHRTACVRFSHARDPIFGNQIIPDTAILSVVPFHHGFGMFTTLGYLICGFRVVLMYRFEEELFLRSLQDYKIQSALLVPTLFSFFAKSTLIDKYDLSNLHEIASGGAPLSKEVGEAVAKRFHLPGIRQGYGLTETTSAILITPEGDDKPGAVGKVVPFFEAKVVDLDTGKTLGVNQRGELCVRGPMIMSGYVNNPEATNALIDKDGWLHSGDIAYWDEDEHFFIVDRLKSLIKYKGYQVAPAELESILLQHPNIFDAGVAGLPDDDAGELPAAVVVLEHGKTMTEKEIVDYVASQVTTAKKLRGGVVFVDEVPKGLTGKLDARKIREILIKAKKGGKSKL
Sequence of Fibroblast growth factor 2 (Homo sapiens) (P09038 whole entry, looked up): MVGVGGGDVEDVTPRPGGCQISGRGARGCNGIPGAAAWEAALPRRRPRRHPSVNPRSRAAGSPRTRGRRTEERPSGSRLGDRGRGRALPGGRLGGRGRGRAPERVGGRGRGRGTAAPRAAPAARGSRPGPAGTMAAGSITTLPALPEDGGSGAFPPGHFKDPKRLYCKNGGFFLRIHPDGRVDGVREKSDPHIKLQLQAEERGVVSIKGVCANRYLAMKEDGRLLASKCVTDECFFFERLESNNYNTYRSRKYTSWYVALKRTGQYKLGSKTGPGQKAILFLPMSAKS
Sequence of Focal adhesion kinase 1 (Homo sapiens) (Q05397 whole entry, looked up): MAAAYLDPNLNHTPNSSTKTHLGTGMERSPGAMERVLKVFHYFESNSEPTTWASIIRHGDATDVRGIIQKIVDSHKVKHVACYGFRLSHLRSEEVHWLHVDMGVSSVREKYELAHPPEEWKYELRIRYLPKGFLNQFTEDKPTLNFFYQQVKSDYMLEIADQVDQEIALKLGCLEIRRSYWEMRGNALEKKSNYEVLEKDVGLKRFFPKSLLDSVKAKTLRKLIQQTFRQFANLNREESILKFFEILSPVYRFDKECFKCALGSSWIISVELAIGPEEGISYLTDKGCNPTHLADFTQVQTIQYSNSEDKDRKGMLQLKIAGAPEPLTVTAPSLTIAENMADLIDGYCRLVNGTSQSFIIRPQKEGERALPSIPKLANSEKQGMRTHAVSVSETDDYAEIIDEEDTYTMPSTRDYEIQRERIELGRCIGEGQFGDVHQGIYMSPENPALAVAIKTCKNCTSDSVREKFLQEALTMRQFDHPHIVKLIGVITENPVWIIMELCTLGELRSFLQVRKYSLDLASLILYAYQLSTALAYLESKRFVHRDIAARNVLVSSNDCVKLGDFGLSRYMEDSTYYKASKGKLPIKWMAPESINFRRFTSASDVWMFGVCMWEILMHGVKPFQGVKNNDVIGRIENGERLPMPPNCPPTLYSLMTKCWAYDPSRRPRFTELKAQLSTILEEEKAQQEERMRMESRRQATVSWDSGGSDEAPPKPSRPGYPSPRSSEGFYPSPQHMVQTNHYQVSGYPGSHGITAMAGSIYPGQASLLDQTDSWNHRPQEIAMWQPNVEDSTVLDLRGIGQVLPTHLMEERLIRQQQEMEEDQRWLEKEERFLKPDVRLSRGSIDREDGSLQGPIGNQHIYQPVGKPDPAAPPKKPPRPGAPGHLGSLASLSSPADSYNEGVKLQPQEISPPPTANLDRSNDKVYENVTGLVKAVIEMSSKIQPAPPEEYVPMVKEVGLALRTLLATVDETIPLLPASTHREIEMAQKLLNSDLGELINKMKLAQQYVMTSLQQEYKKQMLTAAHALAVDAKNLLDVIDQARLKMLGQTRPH
Sequence of Follistatin (Homo sapiens) (P19883 whole entry, looked up): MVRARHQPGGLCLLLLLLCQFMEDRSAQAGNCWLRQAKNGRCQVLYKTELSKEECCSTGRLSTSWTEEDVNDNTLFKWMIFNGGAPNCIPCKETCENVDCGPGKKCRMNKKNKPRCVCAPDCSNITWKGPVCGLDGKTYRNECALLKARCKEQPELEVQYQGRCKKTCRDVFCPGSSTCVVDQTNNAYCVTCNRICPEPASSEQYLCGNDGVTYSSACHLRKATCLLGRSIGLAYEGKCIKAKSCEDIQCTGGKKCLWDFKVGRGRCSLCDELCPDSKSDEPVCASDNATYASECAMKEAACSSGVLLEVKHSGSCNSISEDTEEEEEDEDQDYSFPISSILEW

Consider `CN(C)CCCC[C@@H]1NC(=O)[C@H]2C[C@@H](C(=O)NCCCCCCN)[C@@H](c3ccc(O)cc3)N2C1=O`, for which the composite z-score in [1] was 2.07; in [2], 1.09; in assay [3], 0.333; in assay [4], 0.977; in [5] it was 1.41; in [6] it was 1.82. Moreover, the composite z-score was 1.67 in the assay on Lefty1; 1.03 in assay [8]; 0.538 in assay [10]; 1.28 in assay [15]; 0.308 in assay [16]; 1.13 with Torsin-1A (Homo sapiens) [17]. The figures for the composite z-score (in the assay with Torsin-1A (Homo sapiens) [18]; in [19]) were 0.755 and 2.03, respectively. Besides, the z-score is 0.462 in assay [7]; 0.498 (inactive) in assay [9]; 0.181 (inactive) in [11]; 0.523 (inactive) in assay [12]; -0.256 (inactive) in assay [13]; -0.139 (inactive) in assay [14].
As for `O=C1c2ccccc2[C@](Cc2ccccc2I)(C(=O)NCCN2CCOCC2)[C@H](c2ccc(CO)cc2)N1C1CCCCC1`, the composite z-score in assay [1] was determined as 1.77; in assay [2], 1.19; in assay [3], 0.991; in assay [4] it was 0.927; in assay [5] it was 1.34; in assay [6], 0.804. Moreover, the composite z-score was 1.36 with Lefty1; 1.16 in assay [8]; 0.379 in assay [10]; 0.934 in [15]; 0.216 in assay [16]; 0.873 with Torsin-1A (Homo sapiens) [17]. For the same compound, the figures for the composite z-score (with Torsin-1A (Homo sapiens) [18]; in assay [19]) were 0.469 and 1.52, respectively. In addition, the z-score in [7] was 1.34; in assay [9], -0.147 (inactive); in assay [11] it was -3.69 (inactive); in [12], 0.155 (inactive); in assay [13] it was -0.168 (inactive); in assay [14] it was -0.0922 (inactive).
Consider `CCCC[C@H]1OB(O)C[C@H]2C1=C(COC)Cn1c(=O)n(-c3ccccc3)c(=O)n12`, for which the composite z-score in assay [1] is -0.152; in [2], 0.169; in [3], -0.0429; in assay [4], 0.4; in [5], 0.464; in [6], -1.06. Moreover, the composite z-score in the assay with Lefty1 was 0.63; in [8] it was 0.435; in assay [10] it was 0.0162; in [15] it was -0.333; in assay [16], -0.182; with Torsin-1A (Homo sapiens) [17], 0.0681. Besides, the composite z-score with Torsin-1A (Homo sapiens) [18] was 0.0861; in [19], 0.948. Besides, the z-score in assay [7] was -0.514; in assay [9], 0.382 (inactive); in assay [11], 0.0344 (inactive); in assay [12], -0.549 (inactive); in [13] it was -0.327 (inactive); in assay [14], 0.124 (inactive).
As to `C=C(COC)/C(=C/C[C@H](OC(C)=O)c1ccc(CO)o1)c1cc(C(=O)OC)ccc1OC`, the composite z-score in assay [1] is 0.795; in [2], 0.516; in assay [3], 0.0348; in assay [4], 0.255; in assay [5] it was 0.435; in assay [6], -0.1. Also, the composite z-score was 0.57 with Lefty1; -0.199 in assay [8]; 0.122 in [10]; -0.427 in [15]; -0.154 in assay [16]; -0.156 in the assay with Torsin-1A (Homo sapiens) [17]. Besides, the composite z-score stood at 0.647 with Torsin-1A (Homo sapiens) [18] and 0.756 in assay [19]. Moreover, the z-score in assay [7] was -0.91; in assay [9] it was -0.769 (inactive); in assay [11], -3.08 (inactive); in assay [12] it was -0.261 (inactive); in [13], 1.78 (inactive); in assay [14], 1.71 (inactive).
With `C=CCNC(=O)[C@@H]1[C@H]2C(=O)O[C@H](c3ccccc3)[C@H](c3ccccc3)N2[C@H](c2ccc(OCCO)cc2)[C@@]12C(=O)Nc1ccc(C#CCC(C(=O)OC)C(=O)OC)cc12`, the composite z-score was found to be 2.67 in assay [1]; 1.2 in [2]; 0.913 in assay [3]; 0.641 in [4]; 0.85 in [5]; 0.582 in assay [6]. Besides, the composite z-score with Lefty1 was found to be 0.728; in [8] it was 1.25; in assay [10], 0.187; in assay [15] it was 0.316; in [16], 0.573; with Torsin-1A (Homo sapiens) [17], 0.309. Also, the values for the composite z-score (in the assay with Torsin-1A (Homo sapiens) [18]; in assay [19]) were 1.46 and 1.49, respectively. In addition, the z-score was -0.21 in assay [7]; -1.08 (inactive) in assay [9]; -3.86 (inactive) in assay [11]; 0.827 (inactive) in assay [12]; 0.488 (inactive) in assay [13]; -1.19 (inactive) in [14].
